mcGAS lum – blocks mouse cGAS activity; Q8C6L5; recombinant cGAS, Kinase-Glo ATP depletion luminescence; inhibition, % at 12.5 µM; 0.15% of 160,000 active;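 note: 0% = negative control wells and 100% = reference inhibitor with no enzyme activity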
hcGAS inh – blocks human cGAS activity | 0.081% of 290,000 active | Q8N884 | AID 1259398 | inhibition, % at 12.5 µM | recombinant h-cGAS, ATP depletion, Kinase-Glo luminescence;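 note: 0% = vehicle reaction and 100% = reaction without DNA for no activity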
Target sequence (Q8N884 whole entry, looked up): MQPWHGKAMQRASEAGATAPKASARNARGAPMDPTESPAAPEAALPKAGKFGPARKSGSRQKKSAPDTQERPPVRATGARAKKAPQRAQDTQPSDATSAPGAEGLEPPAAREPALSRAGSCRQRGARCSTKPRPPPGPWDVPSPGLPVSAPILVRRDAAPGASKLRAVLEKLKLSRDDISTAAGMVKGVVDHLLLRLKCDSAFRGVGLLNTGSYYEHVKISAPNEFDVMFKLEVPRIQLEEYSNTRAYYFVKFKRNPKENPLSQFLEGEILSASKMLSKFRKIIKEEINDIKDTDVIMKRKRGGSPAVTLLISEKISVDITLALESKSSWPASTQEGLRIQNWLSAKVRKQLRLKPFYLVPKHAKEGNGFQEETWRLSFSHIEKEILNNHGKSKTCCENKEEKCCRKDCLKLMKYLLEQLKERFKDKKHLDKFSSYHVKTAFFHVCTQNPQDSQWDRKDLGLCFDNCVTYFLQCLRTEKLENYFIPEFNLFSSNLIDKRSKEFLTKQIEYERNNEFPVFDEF
NPYLR7 agonist – activates Aedes aegypti NPYLR7 receptor. HEK293T NPYLR7/Galpha15, GCaMP6s calcium fluorescence. activation, % at 10 µM. 0.15% of 270,000 active. AID 1259423; in the data active = activation above about 40%;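 note: 0% = vehicle and 100% = reference agonist at the receptor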
The depositor's hits bear a star; · = no result shown. An excerpt weighted towards active compounds, which were near 0.3% of everything screened. Cut-off read from the data, not from the text of the source, unless noted: active = inhibition above about 40%; inactive = the rest.

SMILES | mcGAS lum | hcGAS inh | NPYLR7 agonist
CCOc1cc(C=C2SC(=S)N(c3ccc(OC)cc3)C2=O)ccc1O | -6 | -7 | -4
Cc1nccn1CC(C)CNC(=O)N1CCC(C(C)C)CC1 (centres undefined) | 68* | -12 | 6
CN1C(=S)N(C2CCCCC2)C(=O)/C1=C\c1ccc2c(c1)OCO2 | -8 | -3 | 46*
Clc1ccc2c(N3CCCNCC3)ccnc2c1 | -18 | -3 | 2
COc1cc(-c2cnnc(NCCCN3CCCC3=O)n2)cc(OC)c1OC | · | -6 | 19
CCOc1cc2c(cc1N)OC(C)C2 (centres undefined) | -5 | -1 | -2
Cc1nn2c(=O)[nH]c(SCC(N)=O)nc2c1-c1ccccc1 | 0 | 55* | 16
CC1CCc2c(sc(NC(=O)c3ccccc3[N+](=O)[O-])c2C#N)C1 (centres undefined) | -7 | -7 | -1
CC(C)Oc1ccc(S(=O)(=O)N2CCCCC2)cc1NC(=O)CSc1nncn1C1CC1 | 56* | -1 | -4
O=C1/C(=C/c2cc3ccccc3o2)Oc2cc(O)ccc21 | · | -11 | 49*
COc1ccc2c(c1)OCC(C=C(C#N)S(=O)(=O)c1ccc(Br)cc1)=C2 | · | -6 | 93*
CC(C)CNC(=O)CN(C)C(=O)c1csc(Nc2cc(Cl)ccc2Cl)n1 | · | 166* | 3
COc1ccc(Br)cc1C1C(C#N)C(=N)SC(=N)C1C#N (centres undefined) | 17 | 4 | 4
CCOc1ccc(/C=C2N=C(/C=C/c3ccc(C)cc3)OC\2=O)cc1 | · | -2 | 0
Cc1cc(O)c(CN2CCN(CCO)CC2)c2c1C(=O)/C(=C/c1ccco1)O2 | -10 | -2 | 28
O=C1c2cccc3c(C#Cc4ccccc4)ccc(c23)C(=O)N1c1ccccc1 | · | -8 | 5
CC(C)N1CCC(N2CCN(Cc3ccc(F)cc3Cl)CC2CCO)CC1 (centres undefined) | -10 | -11 | 4
COCCN(C)CCC(=O)N1CCCn2nc(C(O)C3CC3)cc2C1 (centres undefined) | 3 | 9 | ·
O=C1Nc2ccccc2C1C=NN1CCOCC1 (centres undefined) | -7 | -3 | 51*
COCCCN1COc2ccc3c(c2C1)O/C(=C\c1cc(OC)c(OC)c(OC)c1)C3=O | -10 | -8 | 61*
Cc1c(C(=O)OCC(=O)NC(=O)NC2CCCC(C)C2C)cnn1C (centres undefined) | · | -8 | 7
N#CC1C(=N)SC(=N)C(C#N)C1c1cc(Br)ccc1F (centres undefined) | 57* | 16 | 4
O=C1NC(=O)C2C1Sc1[nH]c(=O)sc1C2c1ccco1 (centres undefined) | · | 45* | 13
CCC1=NN2C(=N)/C(=C\c3ccccc3Br)C(=O)N=C2S1 | · | 16 | 2
O=C(Nc1nnc(SCC2CC2)s1)C1CCCC1 | -4 | -4 | -5
SMILES | mcGAS lum | hcGAS inh | NPYLR7 agonist
c1ccc2sc(N3CCCN(Cc4cc5n(n4)CCNC5)CC3)nc2c1 | · | 1 | 6
COc1cc(OC)cc(C2c3c(n[nH]c3-c3cccs3)OC(=N)C2C#N)c1 (centres undefined) | · | -9 | 10
CC1=NN(c2cccc(C(=O)O)c2)C(=O)/C1=C\c1ccc(-c2ccccc2C(=O)O)o1 | 64* | -6 | -4
Cn1c(C(C#N)=Cc2ccc([N+](=O)[O-])s2)nc2ccccc21 | · | -4 | 10
CC(=O)OC[C@H]1O[C@@H](Oc2cc(OC(C)=O)c3c(=O)cc(-c4ccc(OC(C)=O)cc4)oc3c2)[C@H](OC(C)=O)[C@@H](OC(C)=O)[C@@H]1OC(C)=O | · | -4 | -3
CSCCC(C(=O)O)N1C(=O)/C(=C/c2ccc(C)cc2)SC1=S (centres undefined) | 29 | -1 | -5
COc1cc(S(=O)(=O)NCc2ccc3c(c2)OCO3)c(C)cc1C | · | 1 | -15
O=C(NC(c1ccc(Cl)cc1)C1CC1)c1ccco1 (centres undefined) | -8 | -8 | 4
O=C(O)CCc1cccs1 | · | -3 | 1
CSc1nc2c(c(=O)[nH]1)C(c1ccc3c(c1)OCO3)C1C(=O)CCCC1=N2 (centres undefined) | · | -7 | 0
CN(C)CC(C)(C)CNC(=O)C1CCN(c2cc(Nc3ccccc3)nc(N)n2)CC1 | · | 3 | 1
COc1ccc(CNC(=O)c2cn(Cc3ccc(F)cc3)c(=O)s2)cc1 | · | -8 | 15
O=C(CCl)Nc1ccc2c(c1)C(=O)c1ccccc1C2=O | 57* | 2 | 2
O=c1nc2n3ccc(-c4ccncc4)cc3ncc-2s1 | -2 | -2 | 55*
N#CC(C#N)=Cc1cn(-c2ccccc2)nc1-c1cc2ccccc2o1 | · | 0 | -9
CCN1CCN(c2ccc(C(=O)C=Cc3ccc(O)c(OC)c3)cc2F)CC1 | · | -8 | 93*
O=c1cc(-c2ccccc2)oc2cc(O)cc(O)c12 | -1 | 8 | -2
COC(=O)c1ccccc1COn1c(=O)c(-c2ccc(-c3ccccc3)cc2)[n+]([O-])c2ccccc21 | · | -10 | -4
CSCCC(C(=O)O)N1C(=O)/C(=C/c2ccc(O)cc2)SC1=S (centres undefined) | 1 | -2 | 74*
CCC(=O)Nc1sc2c(c1-c1nc3ccccc3s1)CCN(C(C)C)C2 | 97* | 80* | 36
N[C@H](CSC(c1ccccc1)(c1ccccc1)c1ccccc1)C(=O)O | · | -9 | 8
CC1(C)CC2CC(C)(CN2C(=O)CSCC(=O)O)C1 (centres undefined) | · | -7 | 4
N#CC1C(=N)Oc2cc(O)ccc2C1c1ccc(Cl)cc1Cl (centres undefined) | · | -5 | 96*
CCOC(=O)C1(NC(=O)C2(Oc3cccnc3C)CCNCC2)CCC1 | -16 | -6 | 7
CC(C)n1cnc(S(N)(=O)=O)c1 | -13 | -7 | 2
SMILES | mcGAS lum | hcGAS inh | NPYLR7 agonist
O=C(CCl)c1ccc(NC(=O)c2ccco2)cc1 | 78* | -6 | 10
c1ncn(-c2ccc(NCC3CCOCC3)cc2)n1 | · | -3 | 3
CCn1c(=O)c([N+](=O)[O-])c(NCCN2CCOCC2)c2ccccc21 | · | -7 | 2
O=C(O)c1cn(CCCc2ccccc2)nn1 | -11 | -5 | 3
O=C(NC1CC1c1ccccc1)C1CCCCN1C(=O)c1ccccc1 (centres undefined) | · | -9 | 0
CC(C(=O)O)N1C(=O)/C(=C\c2ccc(O)cc2)SC1=S (centres undefined) | 2 | 0 | 62*
FC(F)Oc1ccc(-c2csc(NNC3=NCCCCC3)n2)cc1 | · | -8 | 0
O=S(=O)(Nc1cc(Sc2ncn[nH]2)c(O)c2ccccc12)c1ccc(Br)cc1 | 44* | -5 | -5
COCCN(C(=O)C1CCC1)c1ccccc1CNC(=O)C1CCC1 | · | -10 | 3
CCOc1ccccc1NC(=O)Cn1c(=O)n(CC2CCC(C(=O)NC)CC2)c(=O)c2sccc21 (centres undefined) | -3 | -6 | 4
O=c1c(O)cc([C@H]2Oc3cc(O)cc(O)c3C[C@H]2O)cc2c([C@H]3Oc4cc(O)cc(O)c4C[C@H]3O)cc(O)c(O)c12 | · | 27 | -8
